# Test results reported in PubChem BioAssay (NCATS).
# “And” between values parts separate entries of the source, which are not always exact repeats. Equal values may be shown once. Inconclusive results are not listed. The source made the active and inactive calls. Calls come from the whole dose curve.
# Experiment: qHTS Assay for Lipid Storage Modulators (AID 1519)
# Settings: Drosophila S3 cells, BODIPY lipid droplet/cell ratio, laser cytometry; at 25.7 µM (top of the series); cells loaded with oleic acid
# How it was run: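 Cells seeded at 5,000 per well were treated with compounds over a concentration series and loaded with oleic acid (400 uM, as added). Lipid droplet fluorescence (488 nm excitation, 500-530 nm channel) was read by laser-scanning cytometry and normalized to 20 uM Triacsin C.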
# % is set by controls: 0 for no effect and ±100 for the full control effect.
row,SMILES,"activity change, negative = inhibition"
1,CCOC(=O)n1ccn(C)c1=S,-1.84% (inactive)
2,CC(C)N=C(N)/N=C(\N)Nc1ccc(Cl)cc1,-2.29% (inactive)
3,CN1CCC(=C2c3ccccc3Sc3ccccc32)CC1,-2.77% (inactive)
4,C[C@@H](CN(C)C)CN1c2ccccc2Sc2ccccc21,-1.55% (inactive)
5,CC(O)(P(=O)(O)O)P(=O)(O)O,2.54% (inactive)
6,Cc1cc(=O)n(-c2ccccc2)n1C,1.11% (inactive)
7,OC(CCN1CCCCC1)(c1ccccc1)c1ccccc1,-4.82% (inactive)

# Same assay, conditions: Drosophila S3 cells, BODIPY lipid droplet/cell ratio, laser cytometry; at 57.5 µM (top of the series); cells loaded with oleic acid
row,SMILES,"activity change, negative = inhibition"
1,Cc1c(C(N)=O)cc([N+](=O)[O-])cc1[N+](=O)[O-],9.82% (inactive)
2,Nc1nc2ncc(CNc3ccc(C(=O)N[C@@H](CCC(=O)O)C(=O)O)cc3)nc2c(=O)[nH]1,8.45% (inactive)
3,CC(C)NC[C@@H](O)COc1cccc2ccccc12,2.8% (inactive)
4,COc1ccc(CCN2CCC(Nc3nc4ccccc4n3Cc3ccc(F)cc3)CC2)cc1,12.8% (inactive)
5,CC(=O)N(O)CCCCCNC(=O)CCC(=O)N(O)CCCCCNC(=O)CCC(=O)N(O)CCCCCN,6.43% (inactive)
6,CN1CCN(C(c2ccccc2)c2ccccc2)CC1,7.26% (inactive)
7,C/C=C(/C(=C/C)c1ccc(O)cc1)c1ccc(O)cc1,15.3% (inactive)
8,C[N+]1(CCCCC[N+]2(C)CCCC2)CCCC1,3.44% (inactive) and 1.51% (inactive)
9,CCCC(=O)Nc1ccc(OCC(O)CNC(C)C)c(C(C)=O)c1 (configuration not stated),5.02% (inactive)
10,COc1cc(OC)cc(OC)c1,0.768% (inactive)
